# From PubChem BioAssay (NCI)
# Values joined by “and” are separate entries in the source; they are usually repeats but may differ in a detail not shown here. Identical values can stand only once. Compounds without any hit were thinned out: in the full panel of roughly 83,000, 20% have a hit.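 Percent growth is the endpoint: 0 to 100 indicates growth inhibition (40 means 60% inhibition), 0 means no net growth, and negative values indicate cell death.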 Active and inactive are the calls of the source. How the source made its calls: active means growth percent below 10; inactive means the rest.
# Key:
# Assay in all cases: NCI-60 one-dose screen, 48 h (100 = growth as untreated, 0 = no growth, -100 = all killed)
# Conditions in all cases: 10 µM unless noted
# SR leukemia = test system: SR leukemia
# RPMI-8226 leukemia = test system: RPMI-8226 leukemia
# OVCAR-8 ovarian = test system: OVCAR-8 ovarian
# OVCAR-5 ovarian = test system: OVCAR-5 ovarian
# OVCAR-4 ovarian = test system: OVCAR-4 ovarian
# SK-OV-3 ovarian = test system: SK-OV-3 ovarian
# IGROV1 ovarian = test system: IGROV1 ovarian
# OVCAR-3 ovarian = test system: OVCAR-3 ovarian
# HS 578T breast = test system: HS 578T breast
# NCI/ADR-RES ovarian = test system: NCI/ADR-RES ovarian
# T-47D breast = test system: T-47D breast
# BT-549 breast = test system: BT-549 breast
# MDA-MB-435 melanoma = test system: MDA-MB-435 melanoma
# SW-620 colon = test system: SW-620 colon
# MCF7 breast = test system: MCF7 breast
# HCT-116 colon = test system: HCT-116 colon
# HCC-2998 colon = test system: HCC-2998 colon
# KM12 colon = test system: KM12 colon
Compound,growth (SR leukemia),growth (RPMI-8226 leukemia),growth (OVCAR-8 ovarian),growth (OVCAR-5 ovarian),growth (OVCAR-4 ovarian),growth (SK-OV-3 ovarian),growth (IGROV1 ovarian),growth (OVCAR-3 ovarian),growth (HS 578T breast),growth (NCI/ADR-RES ovarian),growth (T-47D breast),growth (BT-549 breast),growth (MDA-MB-435 melanoma),growth (SW-620 colon),growth (MCF7 breast),growth (HCT-116 colon),growth (HCC-2998 colon),growth (KM12 colon)
COc1ccc2cc3[n+](cc2c1OC)CCc1cc2c(cc1-3)OCO2,50% (inactive) and 68.8% (inactive),60.4% (inactive) and 43.8% (inactive),44.8% (inactive),70.5% (inactive),47.8% (inactive) and 79.1% (inactive),88.1% (inactive) and 104% (inactive),84.4% (inactive) and 74.8% (inactive),55.4% (inactive) and 54.2% (inactive),79.6% (inactive) and 73.5% (inactive),99% (inactive) and 101% (inactive),38.2% (inactive) and 47.4% (inactive),28.8% (inactive) and 32.3% (inactive),59% (inactive) and 66.2% (inactive),79.3% (inactive) and 92.3% (inactive),61.9% (inactive) and 76.9% (inactive),68.5% (inactive) and 89.6% (inactive),56% (inactive) and 96.8% (inactive),40.7% (inactive) and 30.1% (inactive)
CNc1cc(-c2cccc(OC(F)(F)F)c2)nc2ccc(N3CCCC3)cc12,-33.9% (active) and -44.7% (active) and -14.6% (active),-51.4% (active) and -43.5% (active) and -37.5% (active),34.7% (inactive) and -26.3% (active) and -2.97% (active),55.7% (inactive) and 12.4% (inactive) and 50% (inactive),53.1% (inactive) and -27.1% (active) and 22% (inactive),93.5% (inactive) and 55.3% (inactive) and 92.4% (inactive),35.5% (inactive) and -14.9% (active) and 53.2% (inactive),85.7% (inactive) and -90.8% (active) and 84.8% (inactive),88.4% (inactive) and 47.5% (inactive) and 75.7% (inactive),59% (inactive) and 20.9% (inactive) and 21.3% (inactive),-40.3% (active) and -55% (active) and -40.4% (active),-81.3% (active) and 74.1% (inactive) and 76.4% (inactive),35.8% (inactive) and -86.4% (active) and -70.6% (active),5.95% (active) and -18.2% (active) and 0.371% (active),3.84% (active) and -19.7% (active) and 0.755% (active),-76% (active) and -90.3% (active) and -76.6% (active),,12.5% (inactive) and -3.68% (active) and 1.48% (active)
Cc1ccc2nc3c(nc2c1)-c1cccc2cccc-3c12,64.9% (inactive),89.9% (inactive),69.6% (inactive),94.6% (inactive),92% (inactive),112% (inactive),63.9% (inactive),88.1% (inactive),92.9% (inactive),86.1% (inactive),87.6% (inactive),111% (inactive),103% (inactive),71.1% (inactive),38.3% (inactive),89.4% (inactive),103% (inactive),75.4% (inactive)
CN(C)c1ccc(C(Cc2ccc3ccccc3n2)Cc2ccc3ccccc3n2)cc1,39.5% (inactive) and 71% (inactive),25.4% (inactive) and 51.4% (inactive),46.5% (inactive) and 91.9% (inactive),58.7% (inactive) and 88.9% (inactive),45.5% (inactive) and 79.8% (inactive),77.5% (inactive) and 99.6% (inactive),36% (inactive) and 90.3% (inactive),55.2% (inactive) and 79.8% (inactive),70% (inactive) and 93% (inactive),37.5% (inactive) and 76.3% (inactive),34.7% (inactive) and 74.4% (inactive),-3.35% (active) and 93.1% (inactive),32.7% (inactive) and 87.1% (inactive),48.1% (inactive) and 79.3% (inactive),40.8% (inactive) and 68% (inactive),15.4% (inactive) and 51.6% (inactive),,42.1% (inactive) and 81% (inactive)
CCOC(=O)c1c(C)oc(C)c(C(=O)OCC)c1=O,118% (inactive) and 85% (inactive),85.9% (inactive) and 94.5% (inactive),104% (inactive) and 102% (inactive),114% (inactive),105% (inactive) and 94.6% (inactive),97.8% (inactive) and 95.3% (inactive),114% (inactive) and 94.7% (inactive),105% (inactive) and 127% (inactive),109% (inactive),108% (inactive),99.1% (inactive) and 87.7% (inactive),79.4% (inactive) and 100% (inactive),111% (inactive) and 108% (inactive),104% (inactive) and 98.3% (inactive),97.7% (inactive) and 97.4% (inactive),97% (inactive) and 97.3% (inactive),102% (inactive),114% (inactive) and 117% (inactive)
Nc1cc2c(cc1N)-c1ccccc1C2,71.1% (inactive) and 90.7% (inactive),41.3% (inactive) and 61% (inactive),88.9% (inactive) and 89.5% (inactive),122% (inactive) and 109% (inactive),99.5% (inactive) and 107% (inactive),96.9% (inactive) and 95.1% (inactive),58.3% (inactive) and 79.2% (inactive),98.6% (inactive) and 97.7% (inactive),104% (inactive),89.4% (inactive) and 90.2% (inactive),80.8% (inactive) and 79.5% (inactive),64.1% (inactive) and 75.5% (inactive),91.6% (inactive) and 94.1% (inactive),108% (inactive) and 100% (inactive),81.2% (inactive) and 95% (inactive),98.8% (inactive) and 100% (inactive),102% (inactive) and 90.1% (inactive),90% (inactive) and 97.1% (inactive)
CC1(c2ccc3ccccc3c2)CCC(=O)O1 (centres undefined),92.2% (inactive),109% (inactive),101% (inactive),102% (inactive),110% (inactive),95.3% (inactive),102% (inactive),105% (inactive),125% (inactive),105% (inactive),103% (inactive),104% (inactive),106% (inactive),108% (inactive),,111% (inactive),109% (inactive),106% (inactive)
Oc1ccc(/C=C/c2ccccc2)cc1,48.6% (inactive) and 69.6% (inactive),61.3% (inactive) and 81.8% (inactive),66.2% (inactive) and 50.5% (inactive),97.5% (inactive) and 140% (inactive),61.5% (inactive),94.8% (inactive) and 99.4% (inactive),57.5% (inactive) and 59.9% (inactive),79.1% (inactive) and 76.5% (inactive),86.7% (inactive),43.5% (inactive) and 41.6% (inactive),97.4% (inactive) and 92.3% (inactive),62.6% (inactive) and 68.1% (inactive),76% (inactive) and 74.8% (inactive),72.1% (inactive) and 62.7% (inactive),65% (inactive) and 75% (inactive),75.8% (inactive) and 73.8% (inactive),86.8% (inactive) and 86.5% (inactive),54% (inactive) and 54.6% (inactive)
CC1=C(/C=C/C(C)=C/C=C/C(C)=C/C(=O)O)C(C)(C)CCC1,68.5% (inactive) and 87.1% (inactive) and 68.1% (inactive),31.4% (inactive) and 4.62% (active) and 31.1% (inactive),87% (inactive) and 89.2% (inactive),120% (inactive) and 110% (inactive),86.9% (inactive) and 92% (inactive) and 85% (inactive),72% (inactive) and 90.2% (inactive) and 101% (inactive),99.5% (inactive) and 96% (inactive) and 75.9% (inactive),88.2% (inactive) and 95% (inactive) and 107% (inactive),77.1% (inactive) and 97.4% (inactive) and 75.8% (inactive),90.9% (inactive) and 95% (inactive),63.4% (inactive) and 86.2% (inactive) and 77.1% (inactive),100% (inactive) and 84.9% (inactive) and 99.2% (inactive),92.3% (inactive) and 90.7% (inactive) and 107% (inactive),111% (inactive) and 106% (inactive) and 116% (inactive),68.6% (inactive) and 67.4% (inactive) and 73.2% (inactive),83% (inactive) and 98.7% (inactive) and 89.6% (inactive),108% (inactive) and 111% (inactive) and 105% (inactive),94.7% (inactive) and 105% (inactive) and 102% (inactive)
